Drawing on PubChem BioAssay AID1117270 (Broad Institute, 2014), this text covers max activity for 14 compounds.

Potency and affinity values are given separately. Active and inactive are the calls of the source.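 How the source made its calls: active means compounds with a valid dose curve toward the stimulated control whose half-maximal dose is at most twice the top dose; inconclusive means curve fit judged invalid or of poor quality; inactive means the rest.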

The assay in a line: inducers of E-selectin gene expression, confirmation, orthogonal assay for E-selectin inducer project, cell-based, HUVEC, RT-qPCR, dry powder (AID 1117270). Conditions: HUVEC SELE mRNA, 7 h; at 38 µM unless noted. In general terms: Real-time PCR tracks product formation cycle by cycle.
`CNc1ccccc1C(C)(C)c1cc(-c2cccc(OC)c2)no1`: the max activity is -5.8% [at 0.0001 µM] (inactive).

Turning to `OCc1ccc(-c2nn(Cc3ccccc3)c3ccccc23)o1`, the max activity is 6.5% [at 2.6 µM] (inactive). In the case of `Cc1cc2ccccc2n1CCNC(=O)COc1ccc2ccccc2c1` it was 9.31% [at 10 µM] (inactive); in that of `O=C(c1c(F)cccc1F)N(Cc1ccccc1)Cc1ccccc1`, -17.4% [at 0.16 µM] (inactive). In the case of `Cc1cc2cc(CNC(=O)Nc3cccc(Cl)c3)ccc2n1C` it was 7.76% [at 1.2 µM] (inactive); in that of `Cc1cc2cc(CNC(=O)Nc3ccc(Cl)c(Cl)c3)ccc2n1C`, -8.31% (inactive); in that of `Cc1ccc(CSc2nc3[nH]ncc3c(=O)[nH]2)cc1`, 8.8% [at 0.0001 µM] (inactive). For `CCc1cccc2c1NC1(CCCC1)CC2C` (centres undefined), the max activity was 7.51% [at 5 µM] (inactive). In the case of `CCc1ccc(-n2c(=S)sc3c(=O)n(-c4ccccc4C)c(SCC(=O)O)nc32)cc1`, the max activity is 9.28% [at 10 µM] (inactive). Regarding `O=C(O)C1CCN(c2nc(-c3ccccc3)c3cc(Br)ccc3n2)CC1`, the max activity was -4.71% [at 0.038 µM] (inactive).

Regarding `Cc1cc(C)c(S(=O)(=O)NCCn2c(C)cc3ccccc32)c(C)c1`, the max activity is -91.1% (inactive).

For `COc1ccc(Nc2ccccc2N)cc1`, the max activity was 12.2% (inactive). As for `Cc1ccc(S(=O)(=O)NCc2ccc3c(c2)cc(C)n3C)cc1`, the figure is 4.64% (inactive); as for `COc1cc(CC2C(=O)Nc3ccccc32)cc(C)c1O` (centres undefined), 8.57% [at 0.038 µM] (inactive).
